Measurements taken from PubChem BioAssay (EPA / NIEHS).
Records with an inconclusive call do not appear. Active and inactive are the calls of the source. How the source made its calls: active means hit-call score of the fitted dose curve at least 0.9, where 1 is the maximum; inconclusive means response in the unintended direction; inactive means score below 0.9.

Biological target: Oxysterols receptor LXR-alpha (Homo sapiens) (UniProt Q13133)
Assay: ATG_LXRa_TRANS: Attagene TRANS-FACTORIAL HepG2 Assay for human Liver X Receptor alpha (LXRa) (AID 2282980)
Conditions: HepG2 Attagene TRANS reporter, LXRa transactivation
Protocol: ATG_TRANS is a cell-based, multiplexed-readout assay that uses HepG2, a human liver cell line, with measurements taken at 24 hours after chemical dosing in a 24-well plate.ATG_LXRa_TRANS is one of 30 assay component(s) measured or calculated from the ATG_TRANS assay. It is designed to make measurements of mRNA induction, a form of inducible reporter, as detected with fluorescence intensity signals by Reverse transcription polymerase chain reaction (RT-PCR) and Capillary electrophoresis technology.Data from the assay component ATG_LXRa_TRANS was analyzed into 1 assay endpoint. This assay endpoint, ATG_LXRa_TRANS, was analyzed in the positive analysis fitting direction relative to DMSO as the negative control and baseline of activity. Using a type of inducible reporter, measures of mRNA for gain-of-signal activity can be used to understand the reporter gene at the transcription factor-level as they relate to the gene NR1H3. Furthermore, this assay endpoint can be referred to as a primary readout, because this assay has produced multiple assay endpoints where this one serves a reporter gene function. To generalize the intended target to other relatable targets, this assay endpoint is annotated to the nuclear receptor intended target family, where the subfamily is non-steroidal.
Human liver HepG2 cells are transiently transfected with multiple reporter transcription units (MRTUs) in 6-well plates using FuGene 6 reagent (Roche; 3 ml FuGene/1 mg DNA). The MRTU constructs are regulated by a cis-regulating element (promoter). […] A major difference between the CIS and TRANS system is that in CIS activities of endogenous TFs are measured, whereas the TRANS assay evaluates changes in activities of exogenous, chimeric NR-Gal4 proteins. […] At the end of 24 hour incubation, total RNA was isolated using TriZol reagent (Invitrogen). The isolated RNA is then reverse-transcribed using oligo(dT) primer and Mo-MLV reverse transcriptase (Invitrogen) with DNAse I (Ambion) treatment for 30 min. The one-tenth of the produced cDNA was amplified by PCR using Taq DNA polymerase (Invitrogen) and two reporter sequence-specific primers. The PCR products were fluorescently labeled by primer extension with 6-arboxyfluorescein (6-FAM) 5'-labeled reporter sequence-specific primer (2 min at 95 C, 20 s at 68 C and 10 min at 72 C) and these products were digested with 5U of HpaI (New England Biolabs) for 2h at 37 C. The fragments were purified using Qiaquick PCR columns (Qiagen), analyzed on an ABI 3130xL genetic analyzer (Applied Biosystems) with peak positions identified by using a set of X-rhodamine (ROX)-labeled MapMarker1000 molecular weight standards (BioVentures). The raw capillary electrophoresis data was processed using Attagraph software (Attagene).

Oxysterols receptor LXR-alpha (Homo sapiens), sequence (Q13133 whole entry, looked up): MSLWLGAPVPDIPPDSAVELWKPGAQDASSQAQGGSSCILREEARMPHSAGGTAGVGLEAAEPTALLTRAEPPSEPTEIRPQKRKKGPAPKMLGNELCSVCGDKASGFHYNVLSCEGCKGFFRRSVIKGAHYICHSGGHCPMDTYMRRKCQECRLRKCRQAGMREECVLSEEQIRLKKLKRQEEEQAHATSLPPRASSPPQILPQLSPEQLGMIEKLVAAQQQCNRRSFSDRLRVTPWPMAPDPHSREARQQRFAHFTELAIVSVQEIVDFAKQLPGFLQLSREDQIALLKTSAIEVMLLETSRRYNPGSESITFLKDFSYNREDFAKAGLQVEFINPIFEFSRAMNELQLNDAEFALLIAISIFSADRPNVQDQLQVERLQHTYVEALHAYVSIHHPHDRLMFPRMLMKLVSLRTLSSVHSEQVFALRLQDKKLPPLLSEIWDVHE

| SMILES | outcome | AC50 |
| --- | --- | --- |
| CCCC[C@H]1CN(CC2CCOCC2)C(=O)OC12CCN(C1(C)CCN(C(=O)c3c(C)ncnc3C)CC1)CC2 | inactive |  |
| NC=O | inactive |  |
| CC(N)=O | inactive |  |
| Nc1nc(=S)c2[nH]cnc2[nH]1 | inactive |  |
| CC(=O)[C@@]1(O)CC[C@H]2[C@@H]3CCC4=CC(=O)CC[C@]4(C)[C@H]3CC[C@@]21C | inactive |  |
| O=C(N[C@@H](c1ccccc1)[C@@H]1CCCCN1)c1cccc(C(F)(F)F)c1Cl | inactive |  |
| N[C@@H](Cc1c[nH]c2ccccc12)C(=O)O | inactive |  |
| O=C(O)CN(CC(=O)O)CC(=O)O | inactive |  |
| C#CC(O)C(CC)CCCC (stereo not given) | inactive |  |
| O=[Si]=O | inactive |  |
| CC(=O)S[C@H](C(=O)N[C@H]1Cc2ccccc2[C@H]2CCC[C@@H](C(=O)O)N2C1=O)C(C)C | inactive |  |
| CCCCc1nc2cccnc2n1Cc1ccc(-c2ccccc2-c2nnn[nH]2)cc1 | inactive |  |
| Cn1cnc2c1c(=O)[nH]c(=O)n2C | inactive |  |
| S=c1[nH]c2ccccc2s1 | inactive |  |
| CCN(CC)CCOc1ccc(C(=C(Cl)c2ccccc2)c2ccccc2)cc1 | inactive |  |
| CC(=O)CC(c1ccccc1)c1c(O)c2ccccc2oc1=O (stereo not given) | inactive |  |
| CC(C)NCC(O)c1ccc(O)c(O)c1 (stereo not given) | inactive |  |
| C=CCc1ccc(OC)c(OC)c1 | inactive |  |
| O=Cc1ccccc1C=O | inactive |  |
| NC1CCCCC1 | inactive |  |
| CC(C)(O)c1ccc(CNC(=O)c2cccnc2Oc2ccc(F)cc2)cc1 | inactive |  |
| CS(=O)(=O)c1ccc([C@@H](C[C@H]2CCC(=O)C2)C(=O)Nc2cnccn2)cc1Cl | inactive |  |
| c1ccc2occc2c1 | inactive |  |
| CSc1ccc(Oc2ccc(S(N)(=O)=O)cc2CN(C)C)cc1C | inactive |  |
| CCCCCCCCCC[N+](C)(C)[O-] | inactive |  |
| COc1ccc(C(=O)Nc2nc3ccccc3c(NCc3ccccc3)c2C#N)cc1 | inactive |  |
| CN(C)CCCN(C)CCCN(C)C |  | 23.8 µM (active) |
| O=C(NS(=O)(=O)/C=C/c1cccs1)c1ccc(F)cc1Br | inactive |  |
| CCCCCCC(C=O)=Cc1ccccc1 | inactive |  |
| CC(=O)O[C@]1(C(C)=O)CC[C@H]2[C@@H]3C=C(Cl)C4=CC(=O)[C@@H]5C[C@@H]5[C@]4(C)[C@H]3CC[C@@]21C | inactive |  |
